# Most compounds without a hit are left out; they make up all but 21% or so of the library.
# Pf growth 96h: P. falciparum growth inhibition at 96 hours; P. falciparum luciferase reporter growth, 96 h; Potency, µM (top dose mostly 28.7 µM), most hits filed as inhibitors; hit rate 6.9% among 320,000
#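 Two parasite generations (96 h, 37 C, 5% CO2) of compound exposure in infected erythrocytes (0.05% parasitemia, 2% hematocrit). Luciferase-reporter P. falciparum; decreased luminescence indicates inhibited growth, aimed at apicoplast-acting delayed death.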
# Shiga toxin inh: Shiga toxin inhibition; Vero cells, Shiga toxin protein synthesis inhibition reporter; inhibition, % at 38.7 µM; hit rate 9.2% among 290,000; AID 2315; in the data active = inhibition mostly above about 28%, no sharp cut-off; inactive = mostly below about 43%
# Cycloheximide cs: counter-screen hit for Shiga toxin inhibitors, cycloheximide; cell reporter, cycloheximide protein synthesis inhibition counterscreen; max response, %; hit rate 12% among 300,000; AID 2314; in the data active = max response mostly above about 13%, no sharp cut-off; inactive = mostly below about 14%; note: read at 38.3 µM for the half of the compounds with a filed dose
# Pf growth 48h: inhibits P. falciparum growth in the first generation, 48 h; P. falciparum luciferase growth in erythrocytes, 48 h; Potency, µM (highest dose often 28.7 µM), hits mostly inhibitors; hit rate 5.9% among 310,000; AID 504832
#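 Parasite viability was followed by luminescence of a genomically integrated firefly luciferase. Cultures held 0.1% parasitemia at 2% hematocrit (final), incubated under 5% CO2 at 37 C.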
# Sm TGR block: S. mansoni TGR enzyme inhibition. hit rate 3% among 360,000. Potency, µM (titrated, usually from 114 µM), usual class: inhibitors. purified TGR, DTNB reduction, TNB absorbance 405 nm. Q962Y6. AID 485364; note: nearly all actives have a fitted effect of over 60% in size
#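 Kinetic colorimetric format: TGR-catalysed, NADPH-driven DTNB reduction monitored via TNB absorbance. Enzyme dispensed at 20 nM; compound exposure 15 min at room temperature before reaction start.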
# NS1 function inh: blocks influenza NS1 protein function; AID 2326; Potency, µM (series often up to 46.1 µM); hit rate 0.4% among 270,000; calls by dose curve; note: actives are rising curves; nearly all actives have a fitted effect of over 50% in size
#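 Compounds were scored for reversing the slow growth caused by influenza A NS1 in S. cerevisiae, measured by optical density at 600 nm. Assay medium contained 2% galactose at pH 6.0; NS1-free yeast of the same strain were the positive control.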
# Hits are given with their value; n = inactive; u = inconclusive; x = no result shown; + = active, no number; [ ] = remark or other dose. Unless noted, calls come from the whole dose curve; as a rule, active = well fitted curve in the direction sought with a large enough effect; inconclusive = small, poorly fitted or top-dose-only effect, or another doubt; inactive = no such curve, though single readings can be large; an effect the other way counts as inactive or inconclusive.
SMILES,Pf growth 96h,Shiga toxin inh,Cycloheximide cs,Pf growth 48h,Sm TGR block,NS1 function inh
c1ccc(CCN=C2CCCc3c2[nH]c2ccccc32)cc1,n,n,n,n,56µM,n
Cn1nc(C(=O)Nc2ccc(S(=O)(=O)N3CCCCC3)cc2)c2ccccc2c1=O,8.3µM,n,n,u,n,x
CC(C)Oc1cccc(C(=O)C2CCCN(Cc3cccn3-c3ccccn3)C2)c1 (stereo not drawn),n,n,n,u,x,n
CN=Cc1sc2ccccc2c1O,u,n,18.7,n,n,n
Cc1ccc(NC(=O)CCCN2C(=S)NC(C)(C)CC2C)cc1 (stereo not drawn),n,n,n,n,n,x
O=C(COC(=O)c1cc(-c2ccccc2)nc2ccccc12)Nc1ccc2c(c1)OCO2,n,n,n,n,n,n
Nc1nc2ccc(O)cc2s1,10µM,n,n,n,n,n
CC(C)c1ccc(NC(=O)CN2C(=O)C3(SCC(=O)N3c3ccc(F)cc3)c3ccccc32)cc1 (stereo not drawn),x,x,x,x,n,x
O=C(NC1CCN(Cc2ccccc2)CC1)c1ccc(S(=O)(=O)NCc2ccco2)cc1,n,n,n,n,n,n
COc1cc(Cl)c(S(=O)(=O)N2CCN(c3c(C)cccc3C)CC2)cc1Cl,x,x,x,x,n,x
CCc1nnc(NC(=O)COc2ccc([N+](=O)[O-])cc2)s1,n,n,n,n,n,x
O=c1[nH]c2ccc(NC(=S)Nc3ccccc3Cl)cc2[nH]1,n,n,n,x,50µM,n
O=C(CN1CCOCC1)Nc1ccc(Br)cc1,n,n,n,x,n,n
COC(=O)C1=C(C)NC(=O)/C1=C\N(C)C,n,n,n,n,25µM,n
CCOc1ccc(S(=O)(=O)N2Cc3ccccc3CC2C(=O)O)cc1 (stereo not drawn),n,n,n,n,n,n
CSc1ccc(CN(C)C(=O)COc2ccc(C(=O)c3ccccc3)cc2)cc1,n,n,n,n,n,n
CCc1nnc(NC(=O)COc2ccc3c(c2)OCO3)s1,n,n,n,n,n,n
COCCN(C(=O)c1ccccc1Oc1ccccc1)c1c(N)n(CC(C)C)c(=O)[nH]c1=O,n,x,x,n,n,x
O=C(c1ccc(Cl)cc1)C1CCCN(Cc2cccc3cccnc23)C1 (stereo not drawn),n,n,n,9.3µM,n,n
COc1cc(OC)cc(-c2nc3nc(C)c(CCC(=O)Nc4ccc(C)cc4C)c(C)n3n2)c1,x,x,x,x,n,x
O=C(Nc1ccccc1)Nc1ccc2nnsc2c1,u,61,36,n,n,n
Nc1nc2ccc(Oc3ccccc3)cc2s1,x,70,30,n,n,n
CCc1ccc2oc(-c3cccc(N)c3)nc2c1,n,n,n,n,n,n
COc1ccc(-n2nc(C(=O)NCC(=O)N3CCCC(C)C3)c3ccccc3c2=O)cc1Cl (stereo not drawn),n,35.5,16.7,u,n,n
Cc1c(Cl)ccc2sc(N3CCN(C(=O)CS(=O)(=O)c4ccccc4)CC3)nc12,x,x,x,x,n,x
SMILES,Pf growth 96h,Shiga toxin inh,Cycloheximide cs,Pf growth 48h,Sm TGR block,NS1 function inh
O=c1c2ccccc2nc(C[n+]2ccccc2)n1-c1cccc(C(F)(F)F)c1,12µM,n,n,n,n,n
Cc1ccnc(NC(=O)Cn2cc([N+](=O)[O-])cn2)c1,n,89,43,n,n,x
O=C(CCc1nnc(-c2ccc(-c3ccccc3)cc2)o1)NCCc1ccccn1,u,n,18,n,n,n
CC(=O)c1cc(-c2ccccc2)n(CC(=O)NC(C)(C)C)c1C,13µM,n,n,n,n,x
CCN1C(=O)[C@H]2[C@@H](c3ccc(C)cc3)N3C(=O)N(c4ccccc4)C(=O)[C@@]3(CC)[C@H]2C1=O,n,n,14.5,n,n,n
COc1cccc(NC(=S)N(CCc2nc3cc(C)c(C)cc3[nH]2)Cc2cccnc2)c1,11.7µM,n,n,u,n,n
CC(=O)c1cc(-c2ccccc2)n(CCC(=O)NC2CCCCC2)c1C,10µM,n,n,n,n,n
Oc1c(Cl)cc(Cl)cc1CNc1ccc(Br)cn1,n,73,32,x,n,n
O=C(CN1CCN(CC(=O)Nc2ccccc2Cl)CC1)Nc1ccc2c(c1)OCCO2,n,n,n,u,n,n
Cc1cc(C(=O)CSc2nnnn2-c2ccc(O)cc2)c(C)n1Cc1ccc2c(c1)OCO2,n,n,n,u,n,n
CCCn1cc(CN2CCC(Oc3ccc(C(=O)N4CCCC4)cc3)CC2)c(C)n1,10.4µM,n,n,n,n,n
CCOP(=O)(OCC)C(NS(=O)(=O)c1ccccc1)C(Cl)(Cl)Cl (stereo not drawn),n,n,n,n,14µM,n
CCC1CCCCN1CCCNC(=O)c1ccc2c(c1)N(Cc1ccccc1F)C(=O)c1ccccc1S2(=O)=O (stereo not drawn),x,x,x,x,n,x
CCNC(=S)Nc1ccc(OCC)cc1,n,n,n,n,n,n
Cc1ccc(NC(=O)c2oc3ccccc3c2C)nc1,n,88.2,63.3,n,n,n
COc1ccc(-n2nc3ccccc3n2)cc1,n,n,24,n,n,n
COc1ccc(OC)c(N(CC(=O)NC2CCCCCC2)S(=O)(=O)c2ccc(C)cc2)c1,n,n,n,u,n,n
O=C(Nc1ccccc1Cc1ccccc1)c1oc2ccccc2c1COc1ccccc1,10.4µM,n,n,u,n,n
COC(=O)c1ccccc1NC(=O)/C=C/c1ccco1,n,53,38,u,40µM,n
CC(C)NC(=O)CSc1nc(N)c(-c2ccccc2)c(=O)[nH]1,n,n,n,n,n,x
CN(C)S(=O)(=O)c1cccc(NC(=O)COC(=O)/C=C/c2ccco2)c1,n,n,n,n,u,n
O=C(/C=C/c1ccco1)N(c1ccccn1)c1ccccn1,n,n,n,n,32µM,x
CCc1ccc(-c2nc3c(c(SCc4ccccc4F)n2)Cc2c(CO)cnc(C)c2O3)cc1,x,x,x,x,n,x
O=C(OCC(=O)N1CCc2ccccc21)c1c2c(nc3ccccc13)CCCCC2,n,+,19.9,4.65µM,n,n
OC1CCN(Cc2ccc3ccccc3c2)CC1,u,n,n,n,n,n
SMILES,Pf growth 96h,Shiga toxin inh,Cycloheximide cs,Pf growth 48h,Sm TGR block,NS1 function inh
Cc1cccc(NC(=O)N2CCCC2C(=O)NCc2ccccc2)c1 (stereo not drawn),9.3µM,x,n,n,n,n
O=C(Cn1ncn2c(cc3ccccc32)c1=O)NCc1ccco1,u,n,n,n,32µM,n
CC(NS(=O)(=O)c1cn(C)c(=O)n(C)c1=O)c1ccccc1 (stereo not drawn),n,n,n,n,n,n
C=C(C)Cn1c(C)cc(C)c(S(=O)(=O)c2ccc(C)cc2)c1=O,n,n,n,u,x,n
O=c1c2ccccc2nc2n1CC/C2=C/N1CCN(c2cccc(C(F)(F)F)c2)CC1,n,n,n,u,32µM,u
CCc1cccc(C)c1NC(=O)COC(=O)Cn1c(C)csc1=O,n,x,x,n,n,x
OC(COc1ccc(-c2ccccc2)cc1)CN1CCOCC1 (stereo not drawn),n,n,21.9,n,n,x
CCc1nccn1CCC(=O)N1CCCC(N2CCN(c3cccc(Cl)c3)CC2)C1 (stereo not drawn),n,49.0,31.1,n,n,n

# Screening results as filed in PubChem.
